From PubChem
CYP2C9 activ – human CYP2C9 activators, primary screen, biochemical, luminescence | recombinant CYP2C9, luciferin-H conversion; active compounds read high; factor 1 = untreated enzyme, 0 = blocked | Cytochrome P450 2C9 (Homo sapiens), P11712 | activation factor at 5 µM | 96,000 compounds, 1.4% hits;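 active = activation factor of 2 or more for CYP2C9 at a 5 µM dose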
CYP2C19 act – human CYP2C19 activators, primary screen, biochemical, luminescence. recombinant CYP2C19, luciferin-H EGE luminescence; active compounds read high; 0 = fully inhibited enzyme, 1 = untreated enzyme. activation factor at 5 µM. 96,000 tested, under 10 active. AID 1025, 2008;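 active = activation factor of at least 2 at 5 µM in the primary screen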
sEH inh – soluble epoxide hydrolase inhibitors, primary screen, biochemical, human sEH | recombinant human sEH enzymatic activity assay | 91,000 compounds, 0.34% hits | Bifunctional epoxide hydrolase 2 (Homo sapiens), P34913 | inhibition, % at 2 µM; in the data active = inhibition above about 80%
Target sequence (P34913 whole entry, looked up): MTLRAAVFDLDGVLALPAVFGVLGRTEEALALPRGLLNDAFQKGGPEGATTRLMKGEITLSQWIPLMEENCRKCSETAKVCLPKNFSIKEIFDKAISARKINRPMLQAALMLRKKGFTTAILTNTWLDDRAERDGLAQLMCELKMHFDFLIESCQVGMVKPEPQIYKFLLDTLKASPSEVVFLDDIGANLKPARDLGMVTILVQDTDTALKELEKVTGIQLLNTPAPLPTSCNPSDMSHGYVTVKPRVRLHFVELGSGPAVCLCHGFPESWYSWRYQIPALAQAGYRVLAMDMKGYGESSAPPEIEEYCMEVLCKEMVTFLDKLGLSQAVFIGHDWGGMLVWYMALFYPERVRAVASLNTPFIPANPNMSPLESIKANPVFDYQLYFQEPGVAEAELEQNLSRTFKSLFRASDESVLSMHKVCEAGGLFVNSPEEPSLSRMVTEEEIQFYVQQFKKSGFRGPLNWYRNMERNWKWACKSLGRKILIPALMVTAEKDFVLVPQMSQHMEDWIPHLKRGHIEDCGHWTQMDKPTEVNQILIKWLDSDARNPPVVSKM
CYP2C19 inh – blockers of cytochrome P450 2C19 activity – biochemical, luminescence, ADME assay, primary screen; P33261; CYP2C19 Supersomes, luciferin-H EGE luminescence, 30 min; inhibition, % at 5 µM; 96,000 compounds, 21% hits; AID 778, 2007;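 active = CYP2C19 inhibition above a set limit at 5 µM in the primary screen, cut at about 50% in these data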
CYP2C9 inh – blockers of cytochrome P450 2C9 activity – biochemical, luminescence, ADME assay, primary screen | CYP2C9 Supersomes, luciferin-H conversion | AID 777, 2007 | P11712 | inhibition, % at 5 µM | 96,000 compounds, 20% hits;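 active = blocking of liver enzyme CYP2C9 beyond about 50% at 5 µM, limit read from the data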
sEH act – soluble epoxide hydrolase activators, primary screen, biochemical, human sEH; activation, % at 2 µM; 91,000 compounds, 0.04% hits; Bifunctional epoxide hydrolase 2 (Homo sapiens), P34913; AID 717, 2007; purified human sEH enzymatic activity, activator screen; in the data active = activation above about 37%
Numbers stand for hits; - = inactive; . = not tested or not shown. The list is not random: actives were taken first. Their share in the collection is about 27%.

SMILES | CYP2C9 activ | CYP2C19 act | sEH inh | CYP2C19 inh | CYP2C9 inh | sEH act
CCC(CC)NCc1ccc(OC)cc1OC | - | - | - | - | - | -
COc1ccc(CCN2C(=NC(=O)CCC(=O)O)SC3CS(=O)(=O)CC32)cc1 (stereo not drawn) | - | - | - | - | - | -
COc1ccc(-c2nnc(SCC(=O)Oc3ccc(C)cc3)o2)cc1 | . | . | - | . | . | -
COc1ccc(OC)c(S(=O)(=O)N2CCc3ccccc32)c1 | - | - | - | 77 | - | -
CCOc1ccc(C2C(C(=O)c3ccco3)=C(O)C(=O)N2Cc2cccnc2)cc1 (stereo not drawn) | - | - | - | - | - | -
CCC(=O)Nc1ccc(C(=O)n2nc(C)cc2C)cc1 | - | - | - | - | - | -
CCOC(=O)N1CC=C2C(C#N)=C(N)C(C#N)(C#N)[C@H](c3ccc(OC(C)C)c(OCC)c3)[C@H]2C1 | - | - | - | - | 74 | -
O=C(COc1ccc(S(=O)(=O)N2CCCC2)cc1)NCCC1=CCCCC1 | - | - | - | - | 86 | -
Cc1onc(-c2ccccc2Cl)c1C(=O)NCc1ccco1 | - | - | - | 51 | - | -
COc1ccc(CCNC(=O)CS(=O)Cc2nc(-c3cccs3)oc2C)cc1OC (stereo not drawn) | - | - | - | - | - | -
CCOc1ccc(Cc2nc(-c3nonc3N)no2)cc1OCC | - | - | . | 50 | - | .
CCOc1cc(/C=N\NC(=O)Cc2ccccc2)ccc1OCC(=O)Nc1ccc(C)c(C)c1 | - | - | - | - | - | -
O=C1CS/C(=C\[N+](=O)[O-])N1c1ccc(OC(F)(F)F)cc1 | - | - | - | - | - | -
O=C(CSc1ccccc1)Nc1ccccc1C(=O)O | - | - | - | - | - | -
c1ccc(Cn2nnc3c(N4CCCC4)ncnc32)cc1 | - | - | - | - | - | -
NC(=O)/C(=N\OC(=O)c1ccco1)c1nc(-c2ccc(Br)cc2)cs1 | - | - | - | - | - | -
O=C1CC(c2ccccc2)CN1Cc1ccccc1 (stereo not drawn) | - | - | - | 93 | - | -
COc1ccc(S(=O)(=O)N(CCCN2CCCC2=O)Cc2cc3cc(C)c(C)cc3[nH]c2=O)cc1 | - | - | - | - | 67.6 | -
c1coc(-c2nn3c(Cn4nnc5ccccc54)nnc3s2)c1 | - | - | - | 76 | - | -
CCOc1ccccc1C(=O)OCC(=O)Nc1ccc(N2CCCCC2)cc1 | - | - | - | - | - | -
CCNC(=S)N(Cc1ccc2c(c1)OCO2)C1CC(=O)N(c2ccc(F)cc2)C1=O (stereo not drawn) | - | - | - | 94 | 71 | -
CC1=CCC2C(=O)N(CCc3c[nH]c4ccccc34)C(=O)C2C1 (stereo not drawn) | . | . | - | . | . | -
Cc1csc(-c2cnn(-c3ccccc3)c2NC(=O)c2ccccc2)n1 | - | - | - | - | - | -
Cc1noc(C)c1CSc1nc2sc(C)c(C)c2c(=O)n1C1CCCC1 | - | - | - | - | 90 | -
COc1ccc(OC)c(NC(=O)CSc2nnc(Cc3cccn3C)n2CCc2ccccc2)c1 | - | - | . | - | - | .
SMILES | CYP2C9 activ | CYP2C19 act | sEH inh | CYP2C19 inh | CYP2C9 inh | sEH act
O=C(COC(=O)C1CC1)Nc1ccc(OC(F)F)cc1 | - | - | - | 77 | - | -
CC(C)CCSc1nc(N2CCOCC2)c2c(c1C#N)CC(C)(C)OC2 | - | - | - | 63 | 98 | -
COC(=O)C(Cc1cnc[nH]1)NC(=O)C1CCC(=O)N1 (stereo not drawn) | - | - | - | - | - | -
Cc1c(Cl)cccc1NC(=O)Cn1cccc1 | - | - | - | - | - | -
C=CCNC(=O)C1CCN(S(=O)(=O)c2ccc(Br)cc2)CC1 | - | - | - | 51 | - | -
COc1cccc(CNCCSc2nnnn2C)c1OC | - | - | - | 77 | - | -
CCn1ncc(Br)c1C(=O)NC(C)c1ccccc1 (stereo not drawn) | . | . | - | . | . | -
COC(=O)c1cnn(C(=O)c2cc(OC)ccc2Br)c1N | 2 | - | - | - | - | -
